Experimental data taken from PubChem BioAssay (NCI).
About 83,000 compounds went through this panel and 20% of them were active in at least one assay; those are over-represented in the sample as a whole.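 Interpretation: 100, growth as untreated; towards 0, rising growth inhibition; 0, no net growth; 0 to -100, cell death. Compounds scoring below 10 were considered active.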 Active and inactive are the calls of the source.

Each compound was assayed on MDA-MB-468 breast (assay: NCI-60 one-dose screen, 48 h (100 = growth as untreated, 0 = no growth, -100 = all killed)). Details: 10 µM unless noted.

| SMILES | growth |
| --- | --- |
| CCCCNC(=O)NS(=O)(=O)c1ccc(N2N=C(c3cc(C)ccc3C)CC2c2cc(OC)c(OC)c(OC)c2)cc1 (stereo not given) | 24.4% (inactive) |
| CSc1cnc2ccccc2n1 | 119% (inactive) |
| NCCN1CCN(c2nccc(-c3ccc4ccccc4c3)n2)CC1 | 56.2% (inactive) |
| CN(C)S(=O)(=O)c1ccc(S(=O)(=O)Nc2cccc(Cl)c2N2CCCCC2)cc1 | 67.8% (inactive) |
| S=C(N/N=C/c1cc(Cl)cc(Cl)c1)NC12CC3CC(CC(C3)C1)C2 | 104% (inactive) |
| C=CCn1c(C)nc2cc(Nc3nc(Cl)nc4ccccc34)ccc21 | 83.7% (inactive) |
| CCc1c(Nc2ccc(C)cc2)nc(N)[nH]c1=O | 94.5% (inactive) |
| NCCOc1ncccc1/C=C1\c2ccccc2-c2ccc(F)cc21 | -24.1% (active) |
| CS(=O)(=O)c1nccc(-c2c(-c3cccc(OCc4ccccc4)c3)nc3sccn23)n1 | -65.1% (active) |
| Clc1ccc(/C=N\N=c2\scc(-c3ccc(Cl)cc3)n2/N=C/c2ccc(Cl)cc2)cc1 | 115% (inactive) |
| CCOC(=O)c1c(-c2cc(OC)c(OC)c(OC)c2)csc1N | 50% (inactive) |
| CCc1ccccc1-n1c(-c2ccc(Cl)cc2)cc(-c2ccc(Cl)cc2)c(C#N)c1=O | 87.6% (inactive) |
| Nc1nc(C(=O)N/N=C/c2ccc(F)cc2)nn1-c1ccc(S(N)(=O)=O)cc1 | 102% (inactive) |
| COc1ccc2nc3cc(Cl)ccc3c(NCCNc3c4ccc(Cl)cc4nc4ccc(OC)cc34)c2c1 | -69.8% (active) |
| O=C(Nc1ccncc1)C(=O)c1cn(S(=O)(=O)c2cccc(F)c2)c2ccccc12 | 12% (inactive) |
